# Test results reported in PubChem BioAssay (Tox21).
# Records with an inconclusive call do not appear. Entries that show only a call come without a potency. A number with no mark means an inactive call. Activity calls are given as the source filed them. Unless noted, the call rests on the fitted dose curve; in most records, active means well fitted curve in the direction sought with a large enough effect in the repeat runs; inconclusive means weak or mixed curves; inactive means no such curve, though single readings can be large; an effect the other way counts as inactive or inconclusive.
# Legend:
# [1] = qHTS assay to identify small molecule antagonists of the thyroid receptor (TR) signaling pathway - cell viability counter screen (AID 743064); further: nearly all actives have a fitted effect of over 50% in size; further: potency means the concentration at half of the fitted maximal effect
# In short: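 GH3.TRE-Luc cells, 4 h pre-plating; cpd + T3 1 nM final; 37 °C 23.5 h; CellTiter-Fluor 30 min; fluorescence read.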
# [2] = qHTS assay to identify small molecule antagonists of the thyroid receptor (TR) signaling pathway (AID 743065); further: nearly all actives have a fitted effect of over 55% in size; further: potency means the concentration at half of the fitted maximal effect
# In short: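 GH3.TRE-Luc rat pituitary cells (two TREs driving luciferase) were dosed with compound, then stimulated with 1 nM T3 (final) for 23.5 h at 37 C. ONE-Glo luminescence was the read-out, with CellTiter-Fluor fluorescence as the cytotoxicity counter-screen.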
# [3] = test system: thyroid hormone receptor (rat, GH3 cells); assay: qHTS assay to identify small molecule agonists of the thyroid receptor (TR) signaling pathway (AID 743066; calls by dose curve)
# [4] = target: Estrogen receptor (Homo sapiens) (UniProt P03372); assay: qHTS assay to identify small molecule antagonists of the estrogen receptor alpha (ER-alpha) signaling pathway (AID 743069; active means well fitted curve in the direction sought with a large enough effect in the signal ratio in the repeat runs, not every such curve was filed as active; the % refers to the signal ratio)
# Estrogen receptor (Homo sapiens), sequence (P03372 whole entry, looked up): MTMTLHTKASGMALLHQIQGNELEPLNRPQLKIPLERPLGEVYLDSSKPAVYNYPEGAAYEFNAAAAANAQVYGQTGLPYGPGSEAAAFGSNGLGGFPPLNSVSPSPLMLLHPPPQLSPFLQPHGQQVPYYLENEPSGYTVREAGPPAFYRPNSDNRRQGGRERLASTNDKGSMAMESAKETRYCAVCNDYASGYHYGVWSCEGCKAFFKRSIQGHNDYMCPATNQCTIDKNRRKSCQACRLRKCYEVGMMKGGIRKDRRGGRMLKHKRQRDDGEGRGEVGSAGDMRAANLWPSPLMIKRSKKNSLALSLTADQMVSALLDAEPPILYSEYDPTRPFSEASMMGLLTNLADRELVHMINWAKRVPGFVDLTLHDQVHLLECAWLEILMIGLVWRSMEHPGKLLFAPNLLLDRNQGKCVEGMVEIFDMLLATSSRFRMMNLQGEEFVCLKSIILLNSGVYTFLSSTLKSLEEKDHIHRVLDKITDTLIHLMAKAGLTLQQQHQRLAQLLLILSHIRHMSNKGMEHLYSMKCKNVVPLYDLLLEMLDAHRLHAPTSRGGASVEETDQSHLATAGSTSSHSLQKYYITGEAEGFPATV
# In short: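 Beta-lactamase FRET fluorescence is read after 2 hr at room temperature with LiveBLAzer B/G substrate. Before that, ER-alpha-bla HEK293 cells sit 4 hr after plating, then receive compound plus 17beta-estradiol and incubate 18 hr at 37C.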
# [5] = qHTS assay to identify small molecule antagonists of the estrogen receptor alpha (ER-alpha) signaling pathway - cell viability counter screen (AID 743074; calls by dose curve;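 further: HEK293 cells carrying ER-alpha-UAS-bla reporter stimulated with 17beta-estradiol; nearly all actives have a fitted effect of over 45% in size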)
# [6] = qHTS assay to identify small molecule antagonists of the estrogen receptor alpha (ER-alpha) signaling pathway using the BG1 cell line (AID 743080; calls by dose curve;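 further: BG1 cells stimulated with 17beta-estradiol alongside compound; series mostly up to about 70 µM; nearly all actives have a fitted effect of over 25% in size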)
# In short: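 After 5 days in phenol-red-free 10% charcoal-stripped FBS medium, BG1-Luc-4E2 cells were seeded, left 24 h at 37 C, co-treated with compounds and 17beta-estradiol for 21.5 h, then assayed for viability and luciferase.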
# [7] = qHTS assay to identify small molecule antagonists of the estrogen receptor alpha (ER-alpha) signaling pathway using the BG1 cell line - cell viability counter screen (AID 743081);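 further: compound given together with 17beta-estradiol as the ER stimulus; series mostly up to about 70 µM; nearly all actives have a fitted effect of over 45% in size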
# Aromatase (Homo sapiens) = Aromatase (Homo sapiens) (UniProt P11511); assay: qHTS assay to identify aromatase inhibitors (AID 743083); further: series mostly up to about 70 µM; nearly all actives have a fitted effect of over 55% in size
# Aromatase (Homo sapiens), sequence (P11511 whole entry, looked up): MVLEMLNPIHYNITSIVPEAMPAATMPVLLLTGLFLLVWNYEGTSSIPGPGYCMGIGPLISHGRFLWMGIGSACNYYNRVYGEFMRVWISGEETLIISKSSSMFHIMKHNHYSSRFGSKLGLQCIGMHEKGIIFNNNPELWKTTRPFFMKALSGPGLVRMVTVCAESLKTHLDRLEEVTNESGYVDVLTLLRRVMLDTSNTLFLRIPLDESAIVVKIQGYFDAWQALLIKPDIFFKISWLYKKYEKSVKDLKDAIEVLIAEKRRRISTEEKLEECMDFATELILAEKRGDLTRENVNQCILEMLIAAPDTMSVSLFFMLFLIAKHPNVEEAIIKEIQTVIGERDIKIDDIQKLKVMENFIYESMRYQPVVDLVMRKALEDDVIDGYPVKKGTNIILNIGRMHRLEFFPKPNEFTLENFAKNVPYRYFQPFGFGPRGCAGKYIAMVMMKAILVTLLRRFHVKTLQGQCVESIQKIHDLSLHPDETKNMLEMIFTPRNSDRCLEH
# [8] = qHTS assay to identify aromatase inhibitors - cell viability counter screen (AID 743084);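 further: cells stimulated with testosterone during compound exposure; nearly all actives have a fitted effect of over 55% in size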; further: potency means the concentration at half of the fitted maximal effect
# [9] = target: Aryl hydrocarbon receptor (Homo sapiens) (UniProt P35869); assay: qHTS assay to identify small molecule that activate the aryl hydrocarbon receptor (AhR) signaling pathway (AID 743085);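 further: HG2L7.5c1 human HepG2 liver cells with stably integrated DRE-driven firefly reporter; series mostly up to about 70 µM; nearly all actives have a fitted effect of over 15% in size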
# Aryl hydrocarbon receptor (Homo sapiens), sequence (P35869 whole entry, looked up): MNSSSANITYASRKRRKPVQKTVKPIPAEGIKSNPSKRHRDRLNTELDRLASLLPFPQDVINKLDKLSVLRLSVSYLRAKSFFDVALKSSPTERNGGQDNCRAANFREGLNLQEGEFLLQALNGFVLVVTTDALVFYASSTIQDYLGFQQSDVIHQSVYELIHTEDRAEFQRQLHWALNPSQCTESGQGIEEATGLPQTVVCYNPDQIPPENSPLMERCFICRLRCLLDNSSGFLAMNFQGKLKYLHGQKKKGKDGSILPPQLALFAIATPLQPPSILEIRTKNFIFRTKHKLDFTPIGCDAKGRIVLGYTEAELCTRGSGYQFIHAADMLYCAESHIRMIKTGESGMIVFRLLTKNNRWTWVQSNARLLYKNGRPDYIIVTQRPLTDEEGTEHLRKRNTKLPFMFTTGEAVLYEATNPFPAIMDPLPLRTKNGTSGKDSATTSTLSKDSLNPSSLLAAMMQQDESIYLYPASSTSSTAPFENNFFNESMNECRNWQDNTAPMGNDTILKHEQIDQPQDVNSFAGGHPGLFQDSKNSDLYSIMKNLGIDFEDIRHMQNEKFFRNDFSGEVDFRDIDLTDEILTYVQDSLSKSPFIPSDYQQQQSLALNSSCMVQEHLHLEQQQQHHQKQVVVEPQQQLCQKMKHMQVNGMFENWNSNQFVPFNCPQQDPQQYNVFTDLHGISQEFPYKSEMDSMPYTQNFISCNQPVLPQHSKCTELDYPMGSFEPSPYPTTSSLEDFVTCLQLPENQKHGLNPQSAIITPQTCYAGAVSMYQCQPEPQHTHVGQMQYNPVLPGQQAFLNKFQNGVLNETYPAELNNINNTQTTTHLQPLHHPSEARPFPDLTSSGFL
# In short: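 Luminescence read-out: ONE-Glo reagent, 30 min at room temperature, in HG2L7.5c1 HepG2 reporter cells treated 24 h at 37C. Viability was measured beforehand by CellTiter-Fluor fluorescence after 30 min at 37C.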
# [10] = qHTS assay to identify small molecule that activate the aryl hydrocarbon receptor (AhR) signaling pathway - cell viability counter screen (AID 743086);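 further: HepG2 liver cells carrying the AhR DRE luciferase reporter; series mostly up to about 70 µM; nearly all actives have a fitted effect of over 45% in size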
# In short: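 HepG2-AhR-luc (HG2L7.5c1) cells, 4000/well, treated 24 h at 37 C with compound; viability measured as CellTiter-Fluor fluorescence after 30 min in the same wells as the luciferase read.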
# [11] = target: Peroxisome proliferator-activated receptor gamma (Homo sapiens) (UniProt P37231); assay: qHTS assay to identify small molecule agonists of the peroxisome proliferator-activated receptor gamma (PPARg) signaling pathway (AID 743094; active means well fitted activation curve with a large enough effect in the signal ratio in the repeat runs, not every such curve was filed as active; the % refers to the signal ratio)
# Peroxisome proliferator-activated receptor gamma (Homo sapiens), sequence (P37231 whole entry, looked up): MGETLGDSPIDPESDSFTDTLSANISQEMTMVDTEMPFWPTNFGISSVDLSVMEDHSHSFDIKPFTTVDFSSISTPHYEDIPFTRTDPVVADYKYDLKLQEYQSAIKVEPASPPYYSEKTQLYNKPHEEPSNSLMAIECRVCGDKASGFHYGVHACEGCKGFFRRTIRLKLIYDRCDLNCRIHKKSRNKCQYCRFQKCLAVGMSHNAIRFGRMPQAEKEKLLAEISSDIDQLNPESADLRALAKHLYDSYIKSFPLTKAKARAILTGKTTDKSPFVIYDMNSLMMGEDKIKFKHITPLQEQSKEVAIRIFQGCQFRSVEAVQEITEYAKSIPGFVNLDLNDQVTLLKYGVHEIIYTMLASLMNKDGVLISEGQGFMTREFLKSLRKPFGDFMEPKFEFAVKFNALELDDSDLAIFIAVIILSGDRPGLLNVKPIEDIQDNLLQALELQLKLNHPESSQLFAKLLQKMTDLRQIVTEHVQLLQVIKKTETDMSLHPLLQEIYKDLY
# In short: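 Cells from the PPARg UAS-bla HEK293H line are plated and incubated 5 h at 37C. Compounds in DMSO are pinned in and left 17 h at 37C. LiveBLAzer B/G substrate is then added for 1 h at room temperature before fluorescence is measured.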
# [12] = target: Peroxisome proliferator-activated receptor gamma (Homo sapiens) (UniProt P37231); assay: qHTS assay to identify small molecule antagonists of the peroxisome proliferator-activated receptor gamma (PPARg) signaling pathway (AID 743191; calls by dose curve; further: series mostly up to about 63 µM; nearly all actives have a fitted effect of over 30% in size)
# In short: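 GeneBLAzer PPARg UAS-bla HEK293H cells, 5 h post-plating, exposed to compounds 17 h at 37C. LiveBLAzer B/G FRET substrate added for 1 h at room temperature; beta-lactamase reporter read by fluorescence intensity.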
# [13] = qHTS assay to identify small molecule antagonists of the peroxisome proliferator-activated receptor gamma (PPARg) signaling pathway - cell viability counter screen (AID 743194); further: nearly all actives have a fitted effect of over 55% in size
# In short: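 Cytotoxicity counter screen in PPARg-bla HEK293H cells, same wells as reporter assay. Compounds plus 50 nM rosiglitazone (final) for 17 h at 37 C, then viability read by CellTiter-Glo luminescence.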
# [14] = qHTS assay for small molecule agonists of the antioxidant response element (ARE) signaling pathway (AID 743202; active means well fitted activation curve with a large enough effect in the signal ratio in the repeat runs, not every such curve was filed as active; the % refers to the signal ratio)
# In short: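 HepG2 ARE-bla reporter line, 2,000 cells/well; 5 h preincubation 37 C/5% CO2; compound (DMSO) 16 h 37 C; B/G FRET substrate 2 h RT; fluorescence intensity.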
# [15] = qHTS assay for small molecule agonists of the antioxidant response element (ARE) signaling pathway - cell viability counter screen (AID 743203; calls by dose curve; further: nearly all actives have a fitted effect of over 55% in size)
# In short: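 Cytotoxicity was tested in parallel with the ARE reporter screen. ARE-bla HepG2 cells were exposed to compounds for 16 hrs, and viability was taken from CellTiter-Glo luminescence.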
# [16] = qHTS assay for small molecule activators of the heat shock response signaling pathway - cell viability counter screen (AID 743209); further: nearly all actives have a fitted effect of over 50% in size
# In short: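 Cytotoxicity counter screen run in parallel with the HSE beta-lactamase reporter, using the same wells. HeLa HSE-bla cells received compound for 5 h at 37 C; ATP-based CellTiter-Glo luminescence was measured after 30 min at room temperature.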
# [17] = qHTS assay for small molecule activators of the heat shock response signaling pathway (AID 743210; active means well fitted activation curve with a large enough effect in the signal ratio in the repeat runs, with a control signal flat, not every such curve was filed as active; the % refers to the signal ratio;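 further: HeLa cells with beta-lactamase reporter driven by heat shock elements; series mostly up to about 63 µM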)
# In short: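 Beta-lactamase reporter read-out: FRET substrate fluorescence after 2.5 h at RT, following 5 h compound treatment at 37 C of HeLa cells carrying HSE-driven bla reporter; quantitative HTS format.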
# [18] = target: Estrogen receptor (Homo sapiens) (UniProt P03372); assay: qHTS assay to identify small molecule agonists of the estrogen receptor alpha (ER-alpha) signaling pathway (AID 743075; calls by dose curve;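 further: HEK293 GripTite cells with ER-alpha and UAS-driven beta-lactamase reporter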)
# [19] = target: Estrogen receptor (Homo sapiens) (UniProt P03372); assay: qHTS assay to identify small molecule agonists of the estrogen receptor alpha (ER-alpha) signaling pathway using the BG1 cell line (AID 743079); further: nearly all actives have a fitted effect of over 20% in size
SMILES,Potency [1],Potency [2],Potency [3],Potency [4],Potency [5],Potency [6],Potency [7],Potency (Aromatase (Homo sapiens)),Potency [8],Potency [9],Potency [10],outcome [11],Potency [12],Potency [13],Potency [14],Potency [15],Potency [16],Potency [17],Potency [18],Potency [19]
CC(C)N=C=NC(C)C,inactive,inactive,inactive,inactive,inactive,inactive,inactive,inactive,inactive,inactive,inactive,inactive,inactive,inactive,inactive,inactive,inactive,inactive,–,–
CC(C)(C)S,inactive,inactive,inactive,–,inactive,inactive,inactive,inactive,inactive,inactive,inactive,inactive,–,inactive,inactive,inactive,–,–,inactive,inactive
CCOCCC(=O)OCC,inactive,inactive,inactive,–,inactive,inactive,inactive,inactive,inactive,inactive,inactive,inactive,inactive,inactive,inactive,inactive,inactive,inactive,inactive,inactive
COC(OC)OC,inactive,inactive,inactive,inactive,–,inactive,inactive,inactive,inactive,inactive,inactive,–,–,inactive,inactive,–,inactive,inactive,inactive,inactive
CN1CCCN(C(c2ccccc2)c2ccc(Cl)cc2)CC1 (configuration not stated),6.68 µM (active),10.6 µM (active),inactive,inactive,–,inactive,–,inactive,21.1 µM (active),inactive,–,–,–,–,–,–,inactive,inactive,inactive,inactive
SCCc1cnccn1,inactive,inactive,inactive,inactive,–,inactive,inactive,inactive,inactive,–,inactive,–,inactive,inactive,–,inactive,–,–,–,–
Nc1c(Cl)cc(Cl)cc1[N+](=O)[O-],inactive,inactive,inactive,inactive,inactive,inactive,inactive,–,inactive,inactive,inactive,–,–,inactive,–,–,inactive,–,inactive,inactive
